Key:
Test in all cases: log2 ratio of Biotin-Ahx-Ub-VS probe labelling (fragment/DMSO); higher = less target engagement (more negative = stronger competition), active = hit call of the paper (q ≤ 0.05, log2 ratio ≤ -1)
Conditions in all cases: compound concentration: 200 uM; treatment time: 3 h
[1] = target: USP9X (UniProt Q93008)
Summary of the method: (§1)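 Labelled DUBs from HEK293T lysate were NeutrAvidin-enriched, digested with LysC and trypsin, and run by diaPASEF LC-MS/MS. Before that, each 495 µg sample in Tris/CHAPS/IGEPAL buffer with protease inhibitors was treated in triplicate with fragment at 200 µM or vehicle for 3 h, then with Biotin-Ahx-Ub-VS at 0.5 µM final for 1 h. Values are average log2 ratios of fragment over vehicle by unpaired t-test, based on global-median-normalised Spectronaut label-free quantities from proteins with ≥2 unique peptides.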

[2] = target: UniProt O00487
Summary of the method: as §1

[3] = target: UniProt O00507
Summary of the method: as §1

[4] = target: UniProt P51784
Summary of the method: as §1

[5] = target: T1, UniProt Q5T2D3
T1 sequence (whole entry): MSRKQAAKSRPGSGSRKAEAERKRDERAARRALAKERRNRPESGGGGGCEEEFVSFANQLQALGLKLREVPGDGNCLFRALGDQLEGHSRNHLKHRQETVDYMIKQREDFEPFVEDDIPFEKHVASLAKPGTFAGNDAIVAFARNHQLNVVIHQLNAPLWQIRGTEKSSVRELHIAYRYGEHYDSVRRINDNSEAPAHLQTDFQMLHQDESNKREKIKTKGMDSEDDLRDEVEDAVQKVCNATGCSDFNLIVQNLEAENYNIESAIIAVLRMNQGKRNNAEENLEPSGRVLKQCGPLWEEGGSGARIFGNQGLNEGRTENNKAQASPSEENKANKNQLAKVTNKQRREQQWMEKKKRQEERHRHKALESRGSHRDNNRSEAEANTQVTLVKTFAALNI
Summary of the method: as §1

[6] = target: T2, UniProt Q8TE49
T2 sequence (whole entry): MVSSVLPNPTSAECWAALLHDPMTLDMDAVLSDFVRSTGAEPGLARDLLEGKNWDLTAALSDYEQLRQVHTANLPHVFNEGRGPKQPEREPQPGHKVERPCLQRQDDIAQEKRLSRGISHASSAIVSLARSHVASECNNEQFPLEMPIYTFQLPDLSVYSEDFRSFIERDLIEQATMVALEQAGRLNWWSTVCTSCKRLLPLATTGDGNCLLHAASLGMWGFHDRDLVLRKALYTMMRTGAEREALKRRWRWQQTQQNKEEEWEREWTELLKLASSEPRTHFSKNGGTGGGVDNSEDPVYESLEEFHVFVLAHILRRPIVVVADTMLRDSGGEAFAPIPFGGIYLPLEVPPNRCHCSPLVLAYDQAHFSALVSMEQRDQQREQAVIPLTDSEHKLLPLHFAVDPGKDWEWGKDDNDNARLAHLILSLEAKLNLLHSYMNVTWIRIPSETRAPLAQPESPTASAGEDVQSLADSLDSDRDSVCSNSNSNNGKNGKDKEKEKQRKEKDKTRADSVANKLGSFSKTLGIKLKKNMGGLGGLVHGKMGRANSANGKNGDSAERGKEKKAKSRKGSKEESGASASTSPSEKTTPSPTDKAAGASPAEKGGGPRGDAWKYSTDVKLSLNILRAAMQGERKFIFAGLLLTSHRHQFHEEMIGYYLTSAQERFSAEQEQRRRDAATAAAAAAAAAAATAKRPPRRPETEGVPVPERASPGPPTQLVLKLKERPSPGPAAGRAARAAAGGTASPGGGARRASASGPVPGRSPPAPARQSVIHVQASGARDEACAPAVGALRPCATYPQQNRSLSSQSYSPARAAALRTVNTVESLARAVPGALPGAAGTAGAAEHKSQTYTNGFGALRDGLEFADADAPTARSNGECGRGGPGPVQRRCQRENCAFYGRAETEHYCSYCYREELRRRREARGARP
Summary of the method: as §1

[7] = target: T3, UniProt Q9P2H5
T3 sequence (whole entry): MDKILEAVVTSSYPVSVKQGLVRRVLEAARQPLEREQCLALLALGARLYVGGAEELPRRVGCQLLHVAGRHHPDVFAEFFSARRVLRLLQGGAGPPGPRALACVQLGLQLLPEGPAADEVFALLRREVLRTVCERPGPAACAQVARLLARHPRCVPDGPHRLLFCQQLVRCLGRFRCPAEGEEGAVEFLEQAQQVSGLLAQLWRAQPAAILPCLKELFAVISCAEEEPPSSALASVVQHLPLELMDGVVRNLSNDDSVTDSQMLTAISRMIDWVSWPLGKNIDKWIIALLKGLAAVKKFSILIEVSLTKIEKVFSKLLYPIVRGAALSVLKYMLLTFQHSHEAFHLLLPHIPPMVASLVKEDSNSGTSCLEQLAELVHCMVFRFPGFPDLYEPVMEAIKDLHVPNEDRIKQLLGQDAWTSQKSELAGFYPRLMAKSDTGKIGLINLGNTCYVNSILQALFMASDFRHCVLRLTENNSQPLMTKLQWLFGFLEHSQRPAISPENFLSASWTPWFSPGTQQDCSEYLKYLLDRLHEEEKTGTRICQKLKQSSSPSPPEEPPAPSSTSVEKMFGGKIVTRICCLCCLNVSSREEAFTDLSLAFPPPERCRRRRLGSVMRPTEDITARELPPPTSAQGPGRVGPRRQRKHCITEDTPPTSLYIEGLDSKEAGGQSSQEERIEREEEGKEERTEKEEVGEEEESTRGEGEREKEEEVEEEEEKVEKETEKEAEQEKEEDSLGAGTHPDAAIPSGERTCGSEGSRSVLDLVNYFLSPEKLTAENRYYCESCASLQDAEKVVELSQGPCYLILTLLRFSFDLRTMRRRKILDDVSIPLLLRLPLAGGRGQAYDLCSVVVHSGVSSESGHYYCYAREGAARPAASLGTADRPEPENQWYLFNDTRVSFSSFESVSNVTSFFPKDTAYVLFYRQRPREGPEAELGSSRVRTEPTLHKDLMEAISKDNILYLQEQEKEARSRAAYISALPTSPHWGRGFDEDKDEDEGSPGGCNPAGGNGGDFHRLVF
Summary of the method: as §1

[8] = target: T4, UniProt Q9UGI0
T4 sequence (whole entry): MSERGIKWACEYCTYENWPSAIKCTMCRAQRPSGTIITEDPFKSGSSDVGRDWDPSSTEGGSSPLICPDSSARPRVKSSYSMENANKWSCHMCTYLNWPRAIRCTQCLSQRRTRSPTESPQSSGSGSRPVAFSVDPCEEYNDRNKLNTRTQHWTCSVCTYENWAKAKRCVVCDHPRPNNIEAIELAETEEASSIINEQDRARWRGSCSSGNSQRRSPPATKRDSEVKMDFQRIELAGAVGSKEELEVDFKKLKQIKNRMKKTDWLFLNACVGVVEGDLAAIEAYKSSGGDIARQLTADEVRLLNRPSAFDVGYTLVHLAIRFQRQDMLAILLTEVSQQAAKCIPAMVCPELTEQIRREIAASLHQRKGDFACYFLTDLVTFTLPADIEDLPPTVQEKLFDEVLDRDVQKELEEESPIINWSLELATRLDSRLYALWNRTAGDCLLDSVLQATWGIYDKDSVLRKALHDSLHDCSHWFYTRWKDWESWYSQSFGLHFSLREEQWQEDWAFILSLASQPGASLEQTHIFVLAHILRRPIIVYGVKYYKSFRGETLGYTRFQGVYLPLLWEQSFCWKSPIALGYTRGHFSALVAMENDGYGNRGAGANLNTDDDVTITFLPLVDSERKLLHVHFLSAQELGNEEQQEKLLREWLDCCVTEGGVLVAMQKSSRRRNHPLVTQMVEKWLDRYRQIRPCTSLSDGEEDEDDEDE
Summary of the method: as §1

[9] = target: T5, YOD1 (UniProt Q5VVQ6)
T5 sequence (whole entry): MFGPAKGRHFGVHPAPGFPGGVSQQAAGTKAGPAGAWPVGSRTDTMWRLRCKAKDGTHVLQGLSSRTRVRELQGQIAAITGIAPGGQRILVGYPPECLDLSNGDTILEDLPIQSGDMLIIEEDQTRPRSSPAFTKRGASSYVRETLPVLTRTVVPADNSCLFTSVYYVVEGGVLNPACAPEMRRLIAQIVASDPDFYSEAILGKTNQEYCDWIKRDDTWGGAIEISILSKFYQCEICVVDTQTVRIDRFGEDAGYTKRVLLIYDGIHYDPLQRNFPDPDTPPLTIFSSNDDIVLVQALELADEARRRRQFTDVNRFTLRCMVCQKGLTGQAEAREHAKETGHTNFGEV
Summary of the method: as §1

Measured: log2 ratio of Biotin-Ahx-Ub-VS probe labelling

UniProt P51784, sequence (P51784 whole entry): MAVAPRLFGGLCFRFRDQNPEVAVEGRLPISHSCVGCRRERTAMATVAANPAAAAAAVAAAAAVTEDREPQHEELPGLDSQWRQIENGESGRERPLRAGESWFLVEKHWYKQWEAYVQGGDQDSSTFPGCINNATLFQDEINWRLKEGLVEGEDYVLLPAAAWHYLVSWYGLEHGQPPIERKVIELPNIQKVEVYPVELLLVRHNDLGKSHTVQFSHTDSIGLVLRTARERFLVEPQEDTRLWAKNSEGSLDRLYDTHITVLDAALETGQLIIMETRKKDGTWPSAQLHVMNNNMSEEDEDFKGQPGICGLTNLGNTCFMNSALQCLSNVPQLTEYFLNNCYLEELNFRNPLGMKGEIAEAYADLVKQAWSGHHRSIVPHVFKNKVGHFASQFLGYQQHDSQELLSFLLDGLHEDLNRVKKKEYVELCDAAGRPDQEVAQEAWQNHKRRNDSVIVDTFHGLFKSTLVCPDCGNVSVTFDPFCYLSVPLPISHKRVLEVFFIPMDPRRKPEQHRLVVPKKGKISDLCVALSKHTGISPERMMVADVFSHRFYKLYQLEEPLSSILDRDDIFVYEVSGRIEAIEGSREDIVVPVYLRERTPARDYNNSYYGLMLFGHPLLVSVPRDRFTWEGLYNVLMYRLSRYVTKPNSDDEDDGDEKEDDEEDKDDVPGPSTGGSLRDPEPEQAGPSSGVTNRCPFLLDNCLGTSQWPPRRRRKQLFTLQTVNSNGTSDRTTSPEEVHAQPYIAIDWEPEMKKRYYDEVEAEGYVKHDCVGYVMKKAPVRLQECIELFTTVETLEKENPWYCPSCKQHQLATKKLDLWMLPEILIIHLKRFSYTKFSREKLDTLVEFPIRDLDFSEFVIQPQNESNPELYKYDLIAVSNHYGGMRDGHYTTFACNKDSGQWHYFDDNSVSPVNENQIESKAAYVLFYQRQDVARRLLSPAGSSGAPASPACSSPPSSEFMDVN
UniProt O00487, sequence (O00487 whole entry): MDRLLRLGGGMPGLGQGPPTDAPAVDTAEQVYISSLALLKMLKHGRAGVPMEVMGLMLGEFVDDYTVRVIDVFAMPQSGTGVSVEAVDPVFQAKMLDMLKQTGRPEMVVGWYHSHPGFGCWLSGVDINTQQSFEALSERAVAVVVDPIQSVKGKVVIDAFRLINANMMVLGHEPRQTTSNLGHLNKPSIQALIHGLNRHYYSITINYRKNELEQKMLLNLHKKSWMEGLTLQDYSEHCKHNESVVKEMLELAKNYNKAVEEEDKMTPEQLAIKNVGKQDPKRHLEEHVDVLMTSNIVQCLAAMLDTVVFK
UniProt O00507, sequence (O00507 whole entry): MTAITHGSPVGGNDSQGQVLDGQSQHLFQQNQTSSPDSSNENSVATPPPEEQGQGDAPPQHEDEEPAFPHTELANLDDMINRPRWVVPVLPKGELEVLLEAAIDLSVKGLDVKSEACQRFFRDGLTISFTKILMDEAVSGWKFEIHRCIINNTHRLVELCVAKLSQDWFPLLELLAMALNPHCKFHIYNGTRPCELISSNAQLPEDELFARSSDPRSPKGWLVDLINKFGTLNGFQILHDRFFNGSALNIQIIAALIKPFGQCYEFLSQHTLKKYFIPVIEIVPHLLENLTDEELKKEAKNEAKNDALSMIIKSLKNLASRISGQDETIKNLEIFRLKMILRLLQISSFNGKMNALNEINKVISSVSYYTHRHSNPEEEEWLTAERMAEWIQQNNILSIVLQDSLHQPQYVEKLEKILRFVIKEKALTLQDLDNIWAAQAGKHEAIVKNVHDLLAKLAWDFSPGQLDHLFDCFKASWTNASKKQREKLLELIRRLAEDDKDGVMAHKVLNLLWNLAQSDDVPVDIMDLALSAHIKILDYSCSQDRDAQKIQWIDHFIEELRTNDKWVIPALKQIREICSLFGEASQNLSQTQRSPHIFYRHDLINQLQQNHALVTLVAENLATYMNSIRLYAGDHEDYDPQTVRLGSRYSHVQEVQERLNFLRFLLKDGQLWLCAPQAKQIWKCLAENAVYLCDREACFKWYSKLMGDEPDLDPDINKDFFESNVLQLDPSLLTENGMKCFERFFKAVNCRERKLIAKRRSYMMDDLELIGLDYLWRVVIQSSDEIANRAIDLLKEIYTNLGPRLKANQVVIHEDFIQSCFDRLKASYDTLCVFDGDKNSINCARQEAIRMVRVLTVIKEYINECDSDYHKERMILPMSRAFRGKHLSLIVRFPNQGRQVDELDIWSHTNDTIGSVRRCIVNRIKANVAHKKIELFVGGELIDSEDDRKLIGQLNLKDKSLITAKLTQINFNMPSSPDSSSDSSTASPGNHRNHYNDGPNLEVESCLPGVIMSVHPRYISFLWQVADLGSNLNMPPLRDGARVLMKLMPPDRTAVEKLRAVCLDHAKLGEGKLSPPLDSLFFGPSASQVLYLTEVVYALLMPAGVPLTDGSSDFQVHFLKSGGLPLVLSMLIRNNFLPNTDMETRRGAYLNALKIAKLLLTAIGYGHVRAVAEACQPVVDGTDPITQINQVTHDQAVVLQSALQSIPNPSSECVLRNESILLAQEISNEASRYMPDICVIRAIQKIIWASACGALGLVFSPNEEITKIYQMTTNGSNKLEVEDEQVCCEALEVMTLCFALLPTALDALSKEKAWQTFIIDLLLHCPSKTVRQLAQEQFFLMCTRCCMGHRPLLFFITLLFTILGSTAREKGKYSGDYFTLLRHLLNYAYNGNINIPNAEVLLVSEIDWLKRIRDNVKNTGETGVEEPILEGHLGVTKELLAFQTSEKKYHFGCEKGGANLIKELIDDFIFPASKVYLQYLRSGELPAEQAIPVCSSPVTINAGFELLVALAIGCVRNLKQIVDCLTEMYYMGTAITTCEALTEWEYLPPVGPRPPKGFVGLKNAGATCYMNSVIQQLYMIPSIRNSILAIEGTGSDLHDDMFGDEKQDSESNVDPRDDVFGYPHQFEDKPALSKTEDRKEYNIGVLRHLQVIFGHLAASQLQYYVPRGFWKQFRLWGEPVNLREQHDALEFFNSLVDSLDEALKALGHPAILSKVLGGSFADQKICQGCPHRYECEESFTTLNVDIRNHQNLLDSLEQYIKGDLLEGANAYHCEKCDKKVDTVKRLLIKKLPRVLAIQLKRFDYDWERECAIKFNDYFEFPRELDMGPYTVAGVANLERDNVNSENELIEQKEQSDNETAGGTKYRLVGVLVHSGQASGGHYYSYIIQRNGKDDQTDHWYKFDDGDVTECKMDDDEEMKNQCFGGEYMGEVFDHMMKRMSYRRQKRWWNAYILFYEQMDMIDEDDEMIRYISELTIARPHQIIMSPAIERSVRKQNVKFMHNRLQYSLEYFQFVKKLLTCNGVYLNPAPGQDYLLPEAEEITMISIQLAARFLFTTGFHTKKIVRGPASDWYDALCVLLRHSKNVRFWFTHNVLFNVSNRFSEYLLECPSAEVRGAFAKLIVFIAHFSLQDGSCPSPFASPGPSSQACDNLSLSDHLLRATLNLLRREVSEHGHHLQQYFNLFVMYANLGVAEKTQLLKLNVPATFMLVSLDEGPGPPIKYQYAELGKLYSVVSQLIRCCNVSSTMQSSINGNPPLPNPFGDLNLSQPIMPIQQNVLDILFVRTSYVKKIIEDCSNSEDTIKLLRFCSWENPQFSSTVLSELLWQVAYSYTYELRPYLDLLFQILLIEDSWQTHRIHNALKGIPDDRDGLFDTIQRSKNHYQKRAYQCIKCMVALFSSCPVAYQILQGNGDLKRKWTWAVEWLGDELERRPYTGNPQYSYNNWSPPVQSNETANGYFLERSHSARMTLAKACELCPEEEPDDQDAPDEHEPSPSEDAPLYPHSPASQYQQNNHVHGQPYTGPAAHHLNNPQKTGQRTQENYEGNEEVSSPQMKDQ

Cl.O=C(CCl)N1CCC(n2nc3ccccc3n2)CC1
inactive: [1] -0.485 | [2] -0.114 | [3] -0.531 | [4] -0.268 | [5] -0.193 | [6] -0.712 | [7] -0.415 | [8] -0.422 | [9] -0.0827
